Assay results as given in PubChem BioAssay.

test: changes in parasitized red cell lysis, either direction – P. falciparum Indochina, OD700, 3 h, PSAC antagonist project, primary screen (AID 1156); conditions: P. falciparum-infected erythrocytes, osmotic lysis, higher = more signal, called active from +8 up or from −8 down

z-score, inactive:
CC(c1ccccc1)C(O)C1C=CC2C(=O)N(C)C(=O)C2N1Nc1ccccc1 (stereo not drawn) -0.0204
Cc1ccc(N2C(=O)c3ccccc3[C@@H](C(=O)NCCCN(C)C)[C@@H]2c2ccc(CO)cc2)nc1 0.591
CCCCC(CC)C(O)C1C=CC2C(=O)N(C)C(=O)C2N1Nc1ccccc1 (stereo not drawn) -0.0492
C=CCNC(=O)[C@@H]1[C@H]2C(=O)O[C@H](c3ccccc3)[C@H](c3ccccc3)N2[C@H](c2ccc(O)cc2)[C@@]12C(=O)N(C(=O)OCCOC)c1ccc(C#CC3=CCCCC3)cc12 -0.942
NCCCCCCNC(=O)[C@@H]1C[C@@H]2C(=O)N[C@@H](CCCCN)C(=O)N2[C@@H]1c1ccc(O)cc1 -2.05
Cc1ccc(C(C)CC(O)C2C=CC3C(=O)N(c4ccccc4)C(=O)C3N2Nc2ccccc2)o1 (stereo not drawn) -0.0498
COCCOC(=O)N1C(=O)[C@@]2(c3cc(C#CC4(O)CCCCCC4)ccc31)[C@H](C(=O)N1CCc3cc(OC)c(OC)cc3C1)[C@H]1C(=O)O[C@H](c3ccccc3)[C@H](c3ccccc3)N1[C@@H]2c1ccc(OCCO)cc1 1.41
COC(=O)[C@@]1(Cc2ccc(OC)cc2)[C@H]2c3cc(C(=O)N(C)C)n(Cc4ccc(OC(F)(F)F)cc4)c3C[C@H]2CN1C(=O)c1ccccc1 0.219
CCCCCN1CC=CC23O[C@@H]4C=CCCOC(=O)C4[C@H]2C(=O)N(CCCCCCO)[C@@H]3C1=O (stereo partly drawn) 1.01
COCCOC(=O)N1C(=O)[C@@]2(c3cc(C#CC4=CCCCC4)ccc31)[C@H](c1ccccc1OCCO)N1[C@H](c3ccccc3)[C@H](c3ccccc3)OC(=O)[C@H]1[C@@H]2C(=O)N1CCN(c2ncccn2)CC1 0.281
NC(=O)[C@@]1(Cc2ccccc2)COC(c2ccc(OCCCO)cc2)=N1 0.121
N#Cc1ccc(NN2C(C(O)c3ccc(Br)cc3)C=CC3C(=O)N(c4ccccc4)C(=O)C32)cc1 (stereo not drawn) 0.419
CCOC(=O)C[C@H]1[C@H](OC(=O)c2ccccc2-c2ccccc2)[C@@H](NC(=O)c2ccc3ccccc3c2)c2cc(OCCCO)ccc2N1C(=O)c1ccccc1 0.652
O=C1NC(=O)C2C1C=CC(C(O)c1ccco1)N2Nc1ccc(Cl)cc1Cl (stereo not drawn) 0.331
C=CCOC(=O)[C@@]1(Cc2ccccc2)C[C@H]2CO[C@H](c3ccc(OC)cc3)N2C1=O -0.256
COCCCNC(=O)[C@@H]1c2ccccc2C(=O)N(C(C)C)[C@H]1c1ccc(CO)cc1 -0.172
COC(=O)C1=CC(CCCO)=CC(c2cccs2)N(Cc2cccc(OC(F)(F)F)c2)C=C1C(=O)OC (stereo not drawn) 0.87
[N-]=[N+]=Nc1ccccc1C[C@]1(C(=O)NCC(O)CO)COC(c2ccc(OCCCO)cc2)=N1 (stereo partly drawn) 3.57
COc1cccc(C)c1NC(=O)O[C@H]1[C@H](OC(=O)Nc2ccc3c(c2)OCO3)[C@@H](OC(=O)Nc2ccc3c(c2)OCO3)[C@@H](OC)O[C@@H]1CO 0.579
CCCCCCCCCCC(O)C1C=CC2C(=O)N(c3ccccc3)C(=O)C2N1Nc1ccc(C#N)cc1 (stereo not drawn) 0.0103
Cc1ccc(F)cc1S(=O)(=O)N[C@@H]1CCN(Cc2ccc(Br)cc2)C1 0.759
C=CC[C@]1(C(=O)N2CCCCC2)N=C(c2ccc(OCCCO)cc2)O[C@H]1c1ccccc1CN=[N+]=[N-] 2.81
COCC(=C=CC[C@H](O)c1ccc(CO)o1)CCO -0.148
O=C(c1ccccc1)N1C(=O)[C@]2(Cc3ccccc31)N=C(c1ccc(OCCCO)cc1)O[C@@H]2c1ccccc1 0.0521
C[N+](C)(C)CCCCCCNC(=O)[C@@H]1C[C@@H]2C(=O)N3CCC[C@H]3C(=O)N2[C@@H]1c1ccc(O)cc1 -0.72
C=CCC(OC(C)=O)[C@@H]1[C@@H](N(Cc2ccc(-c3ccccc3)cc2)C(=O)c2ccc(-c3ccccc3)cc2)c2cc(OCCCO)ccc2N1C(=O)c1ccc2ccccc2c1 (stereo partly drawn) -0.503
CCOC(=O)C1=C[C@@H](C(C)(C)C)N(S(=O)(=O)c2ccc(C)cc2)[C@H]1c1cccc2ccccc12 0.31
O=C1CS(=O)(=O)C(c2cccc([N+](=O)[O-])c2)N1c1ccccc1 (stereo not drawn) -0.903
